Only some compounds are listed: those with a hit (about 2.6% of all), similar ones and a draw of the others.
GLP1R ag – agonists of human GLP-1 receptor; AID 624172; Potency, µM (top dose mostly 45.6 µM), actives largely listed as activators; 0.007% of 380,000 active; HEK293 GLP-1R CRE-luciferase, luminescence, 4-6 h; cells express a hypersensitive GLP-1R form; P43220
Target sequence (P43220 whole entry, looked up): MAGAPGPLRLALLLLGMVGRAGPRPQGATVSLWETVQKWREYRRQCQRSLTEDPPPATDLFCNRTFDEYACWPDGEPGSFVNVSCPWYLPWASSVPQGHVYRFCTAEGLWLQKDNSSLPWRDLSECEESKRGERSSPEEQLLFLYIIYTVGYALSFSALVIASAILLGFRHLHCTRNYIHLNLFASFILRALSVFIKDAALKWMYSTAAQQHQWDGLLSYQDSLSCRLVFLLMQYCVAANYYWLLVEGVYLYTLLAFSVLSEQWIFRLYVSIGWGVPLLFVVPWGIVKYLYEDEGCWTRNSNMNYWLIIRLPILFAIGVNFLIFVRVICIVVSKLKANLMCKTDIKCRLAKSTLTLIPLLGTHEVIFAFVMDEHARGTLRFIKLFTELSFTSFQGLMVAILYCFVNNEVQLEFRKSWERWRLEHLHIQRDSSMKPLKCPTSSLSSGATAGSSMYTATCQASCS
GLP-1R inv ag – acts as inverse agonist at human GLP-1 receptor | P43220 | HEK293 GLP-1R CRE-luciferase, luminescence, 24 h; GLP-1R form is constitutively active | Potency, µM (titrated, usually from 38.3 µM), actives largely listed as inhibitors | 1.6% of 410,000 active | AID 624417; further: nearly all actives have a fitted effect of over 55% in size
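Assay principle: reduced luminescence from a cAMP-responsive reporter in HEK293 cells co-expressing a constitutively active GLP-1R. Conditions: 24 hr compound incubation, 37 deg C, 5% CO2.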
GLP1R cytotox – cytotoxic in the GLP-1 receptor inverse agonist counter-screen; HEK293 cAMP-luciferase reporter cells, luminescence, 24 h; Potency, µM (highest dose often 38.3 µM), actives largely listed as inhibitors; 0.13% of 410,000 active; AID 624418;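 further: loss of luciferase light is scored as toxicity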
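1536-well qHTS counterscreen of the MLSMR; 200 cells/uL, 12 h pre-incubation, 23 nL cpd, 24 h at 37 deg C 5% CO2, luciferase detection reagent, 12 min RT, luminescence. Inhibition = undesired.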
BRCA1 expr act – activators of BRCA1 expression; MCF7-BRCA1-FFLuc reporter, luminescence, 48 h; response scale: scaled: vehicle 0%, 10 µM genistein 100%; Potency, µM (titrated, usually from 46.1 µM), actives largely listed as activators; 1.1% of 380,000 active; further: nearly all actives have a fitted effect of over 80% in size
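Cells: MCF7-BRCA1-FFLuc, 2000/well. Exposure: 48 h, 37 °C, 5% CO2. Read: luminescence, 15 min post-substrate. Controls: genistein 10 microM (maximal activation), DMSO (neutral).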
Large screens that a line does not name were inactive; ! = not confirmed by another sample. The call rests on the fitted dose curve; in most records, active means well fitted curve in the direction sought with a large enough effect; inconclusive means small, poorly fitted or top-dose-only effect, or another doubt; inactive means no such curve, though single readings can be large; an effect the other way counts as inactive or inconclusive.

O=C(CSC1=NCCS1)N1CCc2ccccc21	BRCA1 expr act 3.16µM
COc1ccccc1NC(=O)Nc1nnc(CC(=O)Nc2ccccc2C)s1	GLP-1R inv ag inconclusive
CN(CC(=O)Nc1cccc(F)c1)C(=O)c1cn(-c2ccccc2)nc1-c1ccccc1	GLP-1R inv ag inconclusive
CC1=C(c2ccc(Cl)cc2)S(=O)(=O)NC1=NCCCN1CCN(c2cc(C)ccc2C)CC1	GLP-1R inv ag inconclusive (no result: GLP1R ag, BRCA1 expr act)
CC(=O)Nc1ccc(CN2C(=O)C(CCc3ccccc3)ON=C2c2cnccn2)cc1 (stereo not drawn)	none
CCCCCCCCCCCCCC(=O)OCC(COP(=O)([O-])OCC[N+](C)(C)C)OC(=O)CCCCCCCCCCCCC (stereo not drawn)	none (no result: GLP-1R inv ag, GLP1R cytotox, BRCA1 expr act)
CCOc1ccc(NC(=O)c2oc3ccccc3c2NC(=O)Cc2ccc(OC)c(OC)c2)cc1	BRCA1 expr act 11.2µM
COc1cccc(C(=O)Oc2c(Br)cc(Br)cc2/C=N/NC(=O)c2cc(C)[nH]n2)c1	GLP-1R inv ag 6.3µM
O=C(c1cc(-c2ccc(Br)cc2)nc2ccccc12)N1CCC1	GLP-1R inv ag inconclusive
O/N=C(/CBr)c1ccc2ccccc2c1	none (no result: GLP1R ag, GLP-1R inv ag, GLP1R cytotox)
CC1CCCN(C(=O)CSc2nc3ccccc3o2)C1 (stereo not drawn)	GLP1R cytotox inconclusive, BRCA1 expr act 8.9µM
C=C[C@@]1(C)CC(=O)[C@]2(O)[C@@]3(C)[C@@H](O)CCC(C)(C)[C@@H]3[C@H](OC(C)=O)[C@H](O)[C@@]2(C)O1	GLP1R ag 7.9µM
CCOC(=O)c1ccc2nc3c(cc2c1)CCS3	BRCA1 expr act 10µM
O=C(CNc1ccc(C(F)(F)F)cc1)Nc1cccc(S(=O)(=O)N2CCCCC2)c1	GLP-1R inv ag 4µM
CCn1c(C(=O)NCc2ccccc2C)cc2oc3ccccc3c21	GLP-1R inv ag 5µM (no result: GLP1R ag, BRCA1 expr act)
COc1cc(NC(=O)N(Cc2ccco2)C2CCN(C(C)=O)CC2)cc(OC)c1OC	none (no result: GLP1R ag, BRCA1 expr act)
O=C(Nc1ccc(F)cc1F)c1sccc1SCc1cccc(C(F)(F)F)c1	GLP-1R inv ag 10µM
CCC(=O)NC(=S)Nc1cccc(Cl)c1N1CCCC1	GLP-1R inv ag 5.6µM, GLP1R cytotox inconclusive
COc1ccc2[nH]c3c(NCCCOC(C)C)ncnc3c2c1	none
O=C(Nc1ccccc1Br)N1CCC(CN2CCCC2)CC1	none (no result: GLP1R ag, BRCA1 expr act)
O=C(Nc1ccc(Cl)cc1)N1CCN(c2ccccc2)CC1	GLP-1R inv ag inconclusive
COc1cc(SC)ccc1C(=O)Nc1ncc(C)s1	GLP-1R inv ag 10µM, BRCA1 expr act inconclusive
COc1ccc2nc(NC(=O)c3c(C)noc3C)sc2c1	BRCA1 expr act 2.82µM
O=C1NNC(=O)C1c1ccccc1	none
CN(C)/C=C1\C=Cc2ccccc21	none (no result: GLP1R ag, GLP-1R inv ag, GLP1R cytotox)
O=C(Cc1ccc(Cl)cc1)Nc1cc(Cl)ccn1	GLP-1R inv ag inconclusive, BRCA1 expr act 7.08µM
Cc1ccc(-n2ncc(C(=O)NCc3ccccc3)c2C2CCN(C(=O)OC(C)(C)C)CC2)cc1	none (no result: GLP1R ag, BRCA1 expr act)
O=C(CNC(=O)C1CCCCC1)OCC(=O)c1ccc(-c2ccccc2)cc1	none (no result: GLP1R ag, GLP-1R inv ag, GLP1R cytotox)
Cc1cccc(-c2nc(C#N)c(NC3CCCCC3)o2)c1	GLP-1R inv ag inconclusive, BRCA1 expr act 3.16µM
CCOC(=O)N1CCc2c(sc3c2c(=O)n(Cc2ccccc2)c(=O)n3Cc2cccc(C)c2)C1	GLP-1R inv ag 10µM!
O=C(c1ccco1)N1CCN(Cc2ccc(F)cc2)CC1	none
COc1ccc(-n2c3c(c(=O)[nH]c2=O)C(NC(=O)c2ccncc2)(C(F)(F)F)C(=O)N3)cc1 (stereo not drawn)	none
C=CCNC(=S)Nc1cc(C)ccn1	GLP-1R inv ag 10µM, GLP1R cytotox inconclusive
Cc1c(C(=O)Nc2ccc(-c3nc4cc(Cl)ccc4o3)cc2)oc2ccccc12	none (no result: GLP1R ag, BRCA1 expr act)
COc1ccccc1N1CCN(C(CNC(=O)C(=O)NCCCN(C)C)c2cccnc2)CC1 (stereo not drawn)	none (no result: GLP1R ag, BRCA1 expr act)
Nc1c(Cl)cc(C=O)cc1Cl	none (no result: GLP1R ag, GLP-1R inv ag, GLP1R cytotox)
CC(C)(C)c1ccc(/C=C/C(=O)Nc2cccnc2)cc1	GLP-1R inv ag inconclusive
O=[N+]([O-])c1cc(S(=O)(=O)C(F)(F)F)ccc1N1CCN(c2ccccc2)CC1	GLP1R ag inconclusive, GLP-1R inv ag 5µM
COc1ccc2nc(/C=N/NC(=O)[C@@H]3CCCN3C(=O)OC(C)(C)C)ccc2c1	BRCA1 expr act 7.08µM

Compound activity as filed in PubChem.
